# HPGD block: HPGD (human) dehydrogenase inhibition; purified HPGD, NADH fluorescence kinetic, PGE2 substrate; Potency, µM, inactives show at the highest dose activity change, negative = inhibition, hits mostly inhibitors; 150,000 tested, 4.3% active; AID 894; active means well fitted inhibition curve with a large enough effect, not every such curve was filed as active; inconclusive means small, poorly fitted or top-dose-only effect, or another doubt; inactive means no such curve, though single readings can be large or run the other way; further: on the % scale 0 is the no-effect control and ±100 the full control effect
# Target sequence (P15428 whole entry, looked up): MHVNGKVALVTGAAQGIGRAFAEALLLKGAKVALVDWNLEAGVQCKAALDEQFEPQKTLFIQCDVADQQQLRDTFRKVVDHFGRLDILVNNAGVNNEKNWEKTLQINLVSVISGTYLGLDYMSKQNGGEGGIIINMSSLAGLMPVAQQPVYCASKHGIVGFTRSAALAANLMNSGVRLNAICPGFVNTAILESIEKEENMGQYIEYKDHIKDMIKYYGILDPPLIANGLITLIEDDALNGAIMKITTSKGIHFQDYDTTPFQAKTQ
#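 NADH formation kinetics: reaction with 30 uM PGE2 and 1 mM NAD+ (final), 20 nM enzyme, Tris-HCl pH 8 with Tween 20, after 15 min compound preincubation at room temperature. Fluorescence change, last versus first of five reads.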
# HTT ATP protect: protects HTT-Q103 PC12 cells, measured by ATP | PC12 HTT-Q103 induced, cytoprotection, ATP luminescence, 40 h | Potency, µM (top dose mostly 56.4 µM), for the others: cytoprotection (ATP increase), usual class: activators | 230,000 tested, 0.14% active | AID 1471; further: % of control where 0% means no effect; nearly all actives have a fitted effect of over 45% in size
#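 PC12 cells with ecdysone-inducible HTT exon 1 Q103-GFP, induced with 100 nM tebufenozide and co-treated with library compounds in a dose series (1536-well, 1500 cells/well). Cytoprotection read as ATP content by ATPlite luminescence.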
# ALDH1A1 block: blocks purified human ALDH1A1 activity. P00352. Purified ALDH1A1, NADH fluorescence, propionaldehyde substrate. Potency, µM (series often up to 75.3 µM), without a hit: at the highest dose activity, negative = inhibition, most hits filed as inhibitors. 220,000 tested, 7.3% active; active means well fitted inhibition curve with a large enough effect, not every such curve was filed as active; inconclusive means small, poorly fitted or top-dose-only effect, or another doubt; inactive means no such curve, though single readings can be large or run the other way;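 further: plate controls were no enzyme wells and a reference inhibitor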
# Target sequence (P00352 whole entry, looked up): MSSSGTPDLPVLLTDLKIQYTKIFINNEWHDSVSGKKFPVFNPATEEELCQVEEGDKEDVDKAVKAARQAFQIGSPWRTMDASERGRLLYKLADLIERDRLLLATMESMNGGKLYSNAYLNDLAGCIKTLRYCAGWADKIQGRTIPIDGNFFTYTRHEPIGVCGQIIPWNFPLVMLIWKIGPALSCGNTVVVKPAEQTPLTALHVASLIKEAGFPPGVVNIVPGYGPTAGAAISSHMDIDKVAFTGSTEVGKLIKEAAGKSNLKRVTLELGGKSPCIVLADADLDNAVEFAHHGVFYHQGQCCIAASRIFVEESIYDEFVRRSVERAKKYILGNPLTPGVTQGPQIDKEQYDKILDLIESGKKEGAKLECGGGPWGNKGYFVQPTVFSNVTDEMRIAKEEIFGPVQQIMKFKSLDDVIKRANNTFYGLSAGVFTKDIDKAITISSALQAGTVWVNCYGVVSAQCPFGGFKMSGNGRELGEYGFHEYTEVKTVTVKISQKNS
# LMNA splice mod: LMNA splicing modulation; Potency, µM (top dose mostly 46.1 µM), for inactives: top-dose ratio change, negative = inhibition, usual class: inhibitors; 200,000 tested, 0.01% active; AID 1487; HeLa LMNA splicing GFP/RFP minigene ratio, 48 h; active means well fitted inhibition curve with a large enough effect in the signal ratio, with a control signal flat, not every such curve was filed as active; inconclusive means small, poorly fitted or top-dose-only effect, or effect the other way, or a change in a side signal; the % refers to the signal ratio; further: on the % scale 0 is the no-effect control and ±100 the full control effect
#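 S3 HeLa cells stably expressing lamin A-EGFP splicing minigene plus DsRed2, 600 cells/well, 48 h compound exposure at 37C. Laser-scanning cytometry; analysed as GFP (500-530 nm)/RFP (575-640 nm) total intensity ratio; 0.5% DMSO vehicle.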
# HTT aggregate: reduces HttQ103-GFP aggregates in PC12 cells; PC12 HttQ103-GFP aggregates, Acumen cytometry, 40 h; Potency, µM (series often up to 46.1 µM), inactives show at the top dose activity change, negative = inhibition, most hits filed as inhibitors; 220,000 tested, 1.1% active; AID 1688; further: on the % scale 0 is the no-effect control and ±100 the full control effect; nearly all actives have a fitted effect of over 60% in size
#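 PC12/HTTQ103-GFP, ecdysone-inducible; teb 100 nM; cpd qHTS titration; GFP aggregates read on laser cytometer, Ex 488/Em 500-530 nm.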
# Active calls of the source: *; ? = inconclusive; / = no result given; [ ] = remark or other dose. Shown are actives, neighbours in structure and some others; about 8.8% of the full set was active somewhere. Unless noted, the call rests on the fitted dose curve; in most records, active means well fitted curve in the direction sought with a large enough effect; inconclusive means small, poorly fitted or top-dose-only effect, or another doubt; inactive means no such curve, though single readings can be large; an effect the other way counts as inactive or inconclusive. Potency means the concentration at half of the fitted maximal effect.
SMILES,HPGD block,HTT ATP protect,ALDH1A1 block,LMNA splice mod,HTT aggregate
C=CC[C@@H]1C=C[C@H](O/N=C2\c3cc(OC)ccc3O[C@H](c3cccc(OC)c3)[C@H]2O)[C@H](CO)O1,/,-4.6%[10 µM],6.0%[13.5 µM],/,/
CCN(CC)S(=O)(=O)c1ccc(Oc2ccccc2)cc1,-15.7%,-9.0%,3.4%,?,15.8µM*
COc1ccc(CCN2C(=O)CC(N3CCOCC3)C2=O)cc1 (stereo unspecified),0.0%,1.26µM*,3.9%,0.1%,-1.5%
Cc1cccc(N(C)C(=O)CCS(=O)(=O)c2ccc3c(c2)oc(=O)n3C)c1,/,/,/,-20.6%[46 µM],/
O=C(CSc1nc2c([nH]c3ccccc32)c(=O)n1-c1cccc(Cl)c1)N1CCCC1,/,/,/,-7.1%[46 µM],/
Cn1c(=O)c2c(nc(SCC(=O)c3ccccc3F)n2C)n(C)c1=O,/,-17.8%[10 µM],17.8µM*,/,-10.1%[9.22 µM]
CCCCc1ccc(CC(=O)O)cc1,31.6µM*,0.0%,14.1µM*,0.2%,-9.8%
N=C1C2=C3Sc4ccccc4N3CCCC2=NN1c1cccc(S(=O)(=O)O)c1,/,0.5%[10 µM],/,/,-1.7%[9.22 µM]
CCC1CN(C(=O)N2CCC(C(=O)NCc3cccs3)CC2)c2ccccc2O1 (stereo unspecified),/,/,/,17.2%[46 µM],/
Cn1c(=O)n(C)c2cc(N3CCOCC3)c(NS(=O)(=O)c3cccc(C#N)c3)cc21,/,/,/,-1.5%[46 µM],/
CC(C)=CC[C@@H](O)C1=CC(=O)c2c(O)ccc(O)c2C1=O,/,-89.3%,?,/,/
N#Cc1ccccc1OCC(O)CNCCNC(=O)Nc1ccccc1 (stereo unspecified),/,-45.5%,12.9%,/,/
CN(C)C(=O)c1cn(-c2ccccc2)nc1-c1cccc([N+](=O)[O-])c1,/,-24.0%,8.91µM*,/,14.8%
CC1CCN(C(=O)c2ccc(COc3ccccc3Cl)o2)CC1,15.8µM*,-9.2%,?,-1.5%,?
COc1ccc([N+](=O)[O-])cc1NC(c1nnc(-c2ccccc2)o1)c1ccccc1F (stereo unspecified),/,/,/,-1.8%[46 µM],/
CCc1nn2cc(C(=O)c3ccccc3O)cnc2c1-c1ccc(F)cc1,15.8µM*,-23.2%[10 µM],?,?,-14.9%
CCC(=O)NC(c1ccccc1OC)c1ccc2cccnc2c1O (stereo unspecified),-10.7%,-71.6%[10 µM],0.5%,?,3.16µM*
Cn1c(=O)oc2cc(S(=O)(=O)NCc3ccncc3)ccc21,-1.3%,-22.6%[0.074 µM],-3.6%,?,8.91µM*
Cc1ccc(NC(=S)NNC(=O)CSc2nc3ccccc3c(=O)n2-c2ccc(C)cc2)cc1,-23.5%,20.3%[10 µM],?,?,-8.0%
Cc1ccc(N2CCN(C(=O)c3c(C)oc4ncn(CC(C)C)c(=O)c34)CC2)c(C)c1,/,/,/,0.0%[46 µM],/
CCc1nc(N[C@@H](CC(C)C)C(=O)O)c2oc3ccccc3c2n1,-9.1%,2.9%,0.891µM*,6.8%[0.0737 µM],6.3%
CCc1cnc2c(c1SCc1cc(OC)cc(OC)c1)c(=O)n(C)c(=O)n2C,/,/,/,-13.2%[46 µM],/
Oc1c(C(c2ccccc2)N2CCc3ccccc3C2)sc2ncnn12 (stereo unspecified),31.6µM*,27.6%[10 µM],7.08µM*,?,-16.7%
Cc1cc(Cl)ccc1OCCCC(=O)NCC1CCCO1 (stereo unspecified),11.2µM*,11.6%,9.7%,6.3%,5.2%
Cc1cccc(NC(=O)/C=C/c2cccs2)n1,28.2µM*,-17.6%,?,-9.5%,-28.8%
SMILES,HPGD block,HTT ATP protect,ALDH1A1 block,LMNA splice mod,HTT aggregate
CCN(CC)CCCC(C)n1c(-c2ccccc2)nc2c(NC3CCCCC3)nc(C)nc21 (stereo unspecified),?,-23.2%,?,/,/
Cc1cccc(C)c1OCc1nnc(NC(=O)CSc2ccc(Cl)cc2)s1,-11.8%,/,4.7%,4.8%,20.5%
CC(NC(=O)Cn1cccc1C(=O)c1ccccc1)c1ccc2c(c1)OCCO2 (stereo unspecified),/,-32.3%,-8.3%,/,-2.3%
C[C@H]1CC[C@@H]2N(C1)C[C@H]1[C@@H]3C[C@H]4[C@@H](C/C(=N\O)[C@H]5C[C@@H](O)CC[C@@]54C)[C@@H]3CC[C@H]1[C@]2(C)O,-5.6%,-12.3%,4.1%,/,/
COc1cccc(C(=O)Nc2ccc(-n3nncc3C(C)(C)C)cc2)c1,/,14.9%,-8.1%,/,-32.0%
O=C(Nc1nccs1)c1ccc(NC(=O)C2CC=CCC2C(=O)O)cc1 (stereo unspecified),/,4.4%[10 µM],3.98µM*,/,12.3%[9.22 µM]
CC(=O)c1sc(N/N=C2\CC3CC2C(C)C3(C)C)nc1C (stereo unspecified),/,7.1%[10 µM],15.8µM*,30.6%[46 µM],23.1%[9.22 µM]
Cc1nn(-c2ccc(N3CCOCC3)nn2)c(C)c1CCC(=O)Nc1ccc(F)cc1F,/,/,/,-1.0%[46 µM],/
COCCn1c(SCC(=O)N2CCCc3ccccc32)nc2cccnc21,-9.9%,?,3.16µM*,1.7%,-7.4%
Nc1nc2c(c(=O)[nH]1)N[C@H](CCNc1ccc(C(=O)O)cc1)CN2,-7.5%,-0.9%[10 µM],-8.9%[13.5 µM],/,/
O=c1c2cnn(-c3ccccc3)c2nc(-c2cccs2)n1-c1ccc(Br)cc1,-4.6%,-1.4%,-6.4%,5.5%[0.0737 µM],1.8%
N[C@@H](CSS(=O)(=O)O)C(=O)O,28.2µM*,1.2%,-1.4%,/,/
O=C(CSc1ccccn1)N/N=C/C=C/c1ccccc1,20µM*,17.4%[10 µM],6.2%,?,4.7%
COc1ccc(NC(=O)N2CCC(CN3CCCC3)CC2)c(OC)c1,/,/,/,-1.5%[46 µM],/
COc1ccc(C(=O)CSc2nc3ccccc3n2CC(=O)NC(C)(C)C)cc1,-2.3%,4.6%,2.24µM*,5.5%,13.3%
COc1ccccc1NS(=O)(=O)c1cc(NC(=O)Nc2ccccc2)ccc1N1CCCCC1,25.1µM*,-28.2%[10 µM],17.8µM*,?,?
COCC(=O)NCCSc1c(C)[nH]c2ccccc12,?,36.3%[10 µM],3.2%,-5.3%,3.8%
COC(=O)c1ccc(OC(=O)c2ccccn2)cc1,-2.9%,-7.9%,-6.4%,-2.5%,-7.2%
Cc1ccc2c(c1)N(CCC(=O)NCc1ccccn1)C(=O)CO2,-6.4%,-11.9%[10 µM],22.4µM*,-2.4%,-5.9%
O=C(Nc1ccccc1)c1ccc(N2CCN(c3ccccc3)CC2)c(S(=O)(=O)N2CCOCC2)c1,?,-24.6%,?,-6.7%,4.2%[9.22 µM]
Cc1ccc(NC(=O)Cn2cc(C(=O)c3ccco3)c3ccccc32)cc1,/,/,/,7.8%[46 µM],/
CC1CCc2nc3ncn(Cc4ccccc4F)c(=O)c3cc2C1 (stereo unspecified),/,/,/,-1.0%[46 µM],/
CN(C)/C=C/C1=CC(=O)CC(C)(C)C1,/,26.5%[10 µM],8.91µM*,5.6%[9.22 µM],3.6%
O=C(O)C1Cc2c([nH]c3ccccc23)C(c2coc3ccccc3c2=O)N1 (stereo unspecified),-8.4%,?,4.1%,/,/
CC1(C)Cc2c(C#N)c(NCc3ccco3)nc(-c3ccco3)c2CO1,?,-24.2%[10 µM],?,24.5%,1µM*
CCOc1ccc(N2C(=O)CS(=O)(=O)C23C(=O)N(Cc2cccc(Cl)c2)c2ccccc23)cc1 (stereo unspecified),/,/,/,-15.2%[46 µM],/
O=c1[nH]c2cc3c(cc2cc1C(c1nnnn1Cc1ccccc1)N1CCCc2ccccc21)OCO3 (stereo unspecified),-2.7%,-20.9%[10 µM],15.1%,4.2%,2.8%
Cc1ccc(Cn2cc(S(=O)(=O)c3ccc(C)cc3)c(=O)c3cc(F)c(N4CCCC4)cc32)cc1,/,/,/,1.8%[46 µM],/
Cn1nccc1NS(=O)(=O)c1ccc(C(C)(C)C)cc1,/,7.0%[10 µM],/,/,-8.9%[9.22 µM]
